# Screening data as filed in PubChem.
# In the library only some 2.8% were active in any assay of this set; here they are far more common.
# FXN GAA850 act: frataxin GAA850 promoter activation; HEK293 lucGAA850 FXN promoter luciferase reporter, 24 h; percent of 10 µM SAHA response; activation, % at 6 µM; hit rate 0.56% among 360,000;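 active means activation above the average of all compounds screened plus 3 SD, cutoff fixed separately per campaign, cut at about 7.5% in these data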;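 further: 0% = DMSO wells and 100% = 10 µM SAHA wells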
# esBAF inh: blocks esBAF chromatin remodeling in mouse ES cells | hit rate 2% among 350,000 | Bmi1-luciferase knock-in reporter, 24 h; 100% = twice the neutral-well signal | reporter increase, % at 12.5 µM | AID 602393; in the data active means activation above about 40%; inconclusive means no clear call, values can overlap the other calls;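 further: 0% = median of the plate's neutral control wells and 100% = double that signal; a rise in the Bmi1 reporter signal indicates esBAF inhibition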
# MITF act: increases MITF-driven TRPM1 promoter luciferase signal; SK-MEL-5 TRPM1-promoter luciferase, 24 h; % of positive control, neutral wells = 0; activation, % at 12.5 µM; hit rate 0.75% among 300,000;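 active means mean activation of at least 80% with every replicate also reaching 80%; inconclusive means mean reaches 80% but some replicate falls short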;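 further: 0% = neutral control wells and 100% = parthenolide positive control wells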
# Wnt act: activators of Wnt/beta-catenin signaling; activation, % at 9.35 µM; AID 743398; Wnt/beta-catenin reporter cell assay, activator, plate reader; hit rate 1.2% among 300,000; in the data active means activation above about 30%, passing the limit was not always enough; inconclusive means no clear call, values can overlap the other calls;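 further: 0% = neutral control wells and 100% = positive control wells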
# Starred values were filed as active, the others as inactive; ? = inconclusive; nt = no result given; ! = a repeat was not active.
SMILES,FXN GAA850 act,esBAF inh,MITF act,Wnt act
CCCC(=O)Nc1ccc2c(c1)OC[C@@H](C)N(C(=O)C1CCCC1)C[C@H](C)[C@@H](OC)CN(C)C2=O,nt,1,nt,nt
CC(C)NC(=O)N(C)C[C@H]1Oc2ccc(NS(C)(=O)=O)cc2C(=O)N([C@H](C)CO)C[C@H]1C,nt,4,nt,nt
COc1cc(OC)cc(C(=O)NCC(=O)Nc2ccc(C)c(Cl)c2)c1,-1,0,11,46*
O=C(C[C@H]1CC[C@H]2[C@@H](COC[C@@H](O)CN2Cc2ccc(Oc3ccccc3)cc2)O1)N1CCCCC1,nt,7,nt,nt
O=C(c1cc(COc2ccc3c(c2)CCCC3)on1)N1CCCC1,4,68*,124*,1
O=C(O)c1ccc(-n2cc(C(=O)c3ccccc3O)cn2)cc1,4,7,12,4
O=C(/C=C/c1ccco1)NC(=S)Nc1ccccn1,7,46*,nt,42*
O=C(Nc1nnc(Cc2ccccc2)s1)Nc1ccccc1F,2,53*,56,25
CC(C)C(=O)Nc1ccc2c(c1)C(=O)N(C)[C@H]1CC[C@@H](CC(=O)NCCCN(C)C)O[C@@H]1CO2,nt,1,nt,nt
CCNC(=O)[C@H]1[C@H](CO)[C@H]2Cn3c(ccc(-c4ccncc4)c3=O)[C@H]2N1Cc1ccccc1,nt,-3,nt,nt
Cc1cccc(-c2nnc(NC(=O)c3cccs3)s2)c1,1,47*,44,28
Cc1cccc(-n2ncc3c(NCCCN4CCCC4=O)ncnc32)c1,1,nt,27,29
COc1c(C(=O)Nc2nccs2)ccc2ccccc12,3,42*,57,37*
c1ccc(Cc2nnc(-c3ccccc3)o2)cc1,3,49*,nt,56*
Fc1cccc(F)c1CSc1nc2ccccc2[nH]1,3,42*,71,nt
Cc1ccsc1C(=O)OCC(=O)NC1CC1,1,8,5,1
C[C@@H]1CCCCO[C@@H](CN(C)Cc2ccc3c(c2)OCO3)[C@H](C)CN([C@@H](C)CO)C(=O)c2cc(NC(=O)Nc3cccc4ccccc34)ccc2O1,nt,-4,nt,nt
COc1ccc(CCC(=O)Nc2ccc(-c3noc(-c4ccc(OC)c(OC)c4)n3)cc2)cc1,3,43*,15,nt
O=c1oc2c(O)cccc2cc1-c1nc2ccccc2[nH]1,5,0,45,36*
CNc1ccc(-c2cccc(CO)c2)cn1,1,41*,nt,11
Clc1ccc(-c2nnc(-c3ccccc3)o2)c(Cl)c1,3,-37,nt,39*
C[C@@H]1CN([C@@H](C)CO)C(=O)c2cccc(NC(=O)c3cnccn3)c2O[C@@H]1CN(C)CC1CCCCC1,nt,-3,nt,nt
COc1ccc(S(=O)(=O)N2CCCC2)cc1OC,1,-9,-1,-4
CCCC(=O)NC(C)c1nc2ccccc2[nH]1 (stereo unspecified),0,5,nt,0
Nc1cc(-c2ccc(Cl)cc2)nn1S(=O)(=O)c1ccc(Cl)cc1,1,-9,0,-1
SMILES,FXN GAA850 act,esBAF inh,MITF act,Wnt act
Cc1csc(SCC(=O)Nc2nc3ccccc3s2)n1,4,47*,nt,-2
COc1ccc(NC(=O)c2cc3ccccc3o2)cc1OC,3,?,35,8
CC(C)CC#Cc1ccc2c(c1)O[C@H](CN(C)C(=O)CC1CC1)[C@@H](C)CN([C@H](C)CO)S2(=O)=O,nt,12,nt,nt
N#Cc1ccccc1OCC(=O)Nc1ccc2c(c1)OCCCO2,6,74*,nt,11
O/N=C/c1ccc2cccc(O)c2n1,0,4,-6,3
CO[C@H]1CN(C)C(=O)c2ccc(NS(=O)(=O)c3cn(C)cn3)cc2OC[C@H](C)N(CC2CC2)C[C@H]1C,nt,-1,nt,nt
Nc1c(-c2ccc(Cl)cc2)cnc2c(-c3ccccc3)cnn12,6,25,75,36*
Clc1ccc(Cc2nc(-c3ccncc3)no2)cc1,2,nt,5,-2
COc1ccc(S(=O)(=O)N(C)C[C@H]2Oc3c(NS(C)(=O)=O)cccc3C(=O)N([C@@H](C)CO)C[C@H]2C)cc1,nt,-1,nt,nt
CC(=O)n1c2ccccc2c2c1c1ccccc1n2C,3,-7,-8,7
Nc1cc(Cl)ccc1C(=O)OCC(=O)NCc1cccs1,2,53*,26,12
Cc1cccc(C(=O)Nc2sc(C)c(-c3ccccc3)c2C#N)c1,7,49*,64,nt
CN(c1ccc(O)cc1)c1nc(-c2cccs2)cs1,1,nt,58,-1
COCC(=O)N1C[C@@H]2[C@H](c3ccccc31)[C@H](CO)N2C(=O)c1ccncc1,nt,2,nt,nt
Cc1cc(C(=O)Nc2cccnc2)no1,3,nt,-1,0
CCc1c(C(=O)Nc2ccc(C)c(C)c2)[nH]c(C)c1C(C)=O,3,71*,88*,12
C[C@H](CO)N1C[C@H](C)[C@@H](CN(C)C(=O)Nc2ccc(F)cc2)Oc2cc(/C=C/c3ccccc3)ccc2S1(=O)=O,nt,-2,nt,nt
COc1ccc(/C=N/NC(=O)Cc2cccs2)cc1,6,59*,nt,25
CC1CCCC(NC(=O)c2ccc3c(c2)OCCO3)C1C (stereo unspecified),4,?,71,35*
O=C(NCCSc1ccccc1)c1cccnc1,6,58*,56,nt
COc1ccc(NC(=O)N(C)C[C@H]2Oc3ccc(NS(=O)(=O)c4c(C)noc4C)cc3CC(=O)N([C@@H](C)CO)C[C@H]2C)cc1,nt,-1,nt,nt
O=C(COc1ccc2c(c1)CCC2)N1CCc2ccccc21,6,78*,nt,60*
O=C(Nc1ccc(Cl)cc1)c1ccc2c(c1)OCO2,-1,nt,71,nt
CSc1ccccc1OCc1cc(C(=O)N2CCCC(C)C2)no1 (stereo unspecified),5,62*,159*,51*
CCN1/C(=C\C=C(C(C)=O)C(C)=O)Sc2ccccc21,3,nt,30,-2
SMILES,FXN GAA850 act,esBAF inh,MITF act,Wnt act
Cc1cccnc1NC(=S)NC(=O)/C=C/c1ccco1,1,38,5,24
O=C(CNC(=O)c1sc2ccccc2c1Cl)NCc1ccccc1,0,nt,17,0
CCc1ccc(NC2=CC(=O)C(=O)c3ccccc32)cc1,0,nt,-103,33*
COc1ccc(-c2csc(C(O)c3ccccc3)n2)cn1 (stereo unspecified),0,61*,nt,nt
CSc1nc2ccc(NC(=O)c3cccs3)cc2s1,1,78*,90*,20
CC(C)NC(=O)Nc1ccc2c(c1)CC(=O)N([C@@H](C)CO)C[C@@H](C)[C@H](CN(C)C(=O)NC1CCCCC1)O2,nt,2,nt,nt
O=C(COC(=O)c1cccs1)c1ccc2c(c1)OCCO2,2,19,46,-2
COc1ccc(NC(=O)c2cc(-c3ccco3)on2)cc1,1,nt,92*,42*
Cc1ccc(S(=O)(=O)Nc2ccc3c(c2)C(=O)N([C@@H](C)CO)C[C@@H](C)[C@H](CN(C)Cc2ccncc2)OCCCC[C@H](C)O3)cc1,nt,5,nt,nt
COc1ccncc1-c1ccc(C2=CC(=O)CC(C)(C)C2=O)cc1,2,65*,nt,1
O=C(NCc1nnc(SCC(=O)N2CCCc3ccccc32)o1)c1c(F)cccc1Cl,0,0,-2,50*
